The values below come from PubChem BioAssay (NCATS).

The source made the active and inactive calls. The call rests on the fitted dose curve; in most records, active means well fitted curve in the direction sought with a large enough effect; inconclusive means small, poorly fitted or top-dose-only effect, or another doubt; inactive means no such curve, though single readings can be large or run the other way.

The target in this assay is Galactokinase (Homo sapiens) (UniProt P51570). Briefly: qHTS Validation Assay for Inhibitors of Human Galactokinase (GALK) (AID 493189). Further: 0% is about no effect. The note with it: purified human GALK enzyme activity, qHTS 7-point titration; series mostly up to 57.5 µM; activity change, negative = inhibition: at the top concentration. The text has this: NIH Molecular Libraries Probe Production Centers Network [MLPCN]
Chain of Galactokinase (Homo sapiens) (P51570 whole entry, looked up): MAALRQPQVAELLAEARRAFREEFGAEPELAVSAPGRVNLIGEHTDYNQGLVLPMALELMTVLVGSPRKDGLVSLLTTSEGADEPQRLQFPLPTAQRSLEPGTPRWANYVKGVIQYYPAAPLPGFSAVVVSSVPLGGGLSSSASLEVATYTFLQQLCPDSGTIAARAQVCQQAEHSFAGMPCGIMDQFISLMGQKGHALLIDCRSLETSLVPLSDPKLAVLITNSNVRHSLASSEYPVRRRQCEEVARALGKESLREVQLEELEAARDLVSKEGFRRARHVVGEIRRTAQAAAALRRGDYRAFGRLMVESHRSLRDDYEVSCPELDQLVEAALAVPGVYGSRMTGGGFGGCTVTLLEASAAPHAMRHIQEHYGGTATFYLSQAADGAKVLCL
NIH Chemical Genomics Center [NCGC]
Assay Submitter (PI): Kent Lai (University of Utah School of Medicine, 50 N Mario Capecchi Drive, Salt Lake City, UT 84132)
Inherited deficiency of galactose-1-phosphate uridyltransferase (GALT) can result in a potentially lethal disorder called Classic Galactosemia (OMIM 230400). Several lines of evidence indicate that an elevated level of galactose-1-phosphate (gal-1-p), the product of galactokinase (GALK), is a major, if not sole, pathogenic mechanism in patients with classic galactosemia. Therefore, finding inhibitors of GALK is a potential novel therapy for this inherent metabolic disease and is the long term goal of this project.
GALK (provided by the assay submitter) was assayed using ATP and D-(+)-Galactose (Sigma-Aldrich cat# G0750) as substrates. Promega Kinase-Glo Plus (cat# V3774) technology was used to detect the residual ATP following kinetic reaction. Briefly, the Kinase-Glo Plus contains Ultra-Glo [2] luciferase and D-luciferin which generates a bioluminescence signal from the remaining ATP.
NCGC Assay Protocol Summary:
Three uL/well of ATP-buffer solution (35 uM ATP, 20mM HEPES pH8.0, 5 mM MgCl2, 60 mM NaCl, 1 mM DTT, 0.01% BSA final concentration) was dispensed into 1536-well, assay plates (Greiner, solid white medium-binding plates) with Aurora Discovery BioRAPTR Flying Reagent Dispenser (FRD; Beckton-Dickenson). Compound solution (23 nL) was transferred to the assay plate using the Kalypsys 1536-pin tool. One uL/well GALK-galactose solution (5 nM GALK, 100 uM galactose, 20 mM HEPES pH8.0, 5 mM MgCl2, 60 mM NaCl, 1 mM DTT, 0.01% BSA final concentration) was then added using the FRD yielding a total kinase reaction volume of 4 uL/ well. After 1 hour of room temperature incubation, 4 uL Kinase-Glo Plus reagent was added for a final assay volume of 8 uL/ well. Luminescence was detected with the ViewLux plate reader (Perkin Elmer, Waltham, MA) after 10 min incubation using a 1 sec exposure time and 2x binning.
Regarding `COc1cc2ncnc(Nc3cccc(Cl)c3)c2cc1OC`, the “activity change, negative = inhibition” value is -0.624% (inactive). On to `CCCCS(=N)(=O)CCC(N)C(=O)O` (configuration not stated), for which the “activity change, negative = inhibition” value was 1.73% (inactive). `CC(C)NCC(O)c1ccc(NS(C)(=O)=O)cc1` (configuration not stated): the “activity change, negative = inhibition” value was 2.86% (inactive). The same measure for `CC(=O)[C@H]1CC[C@H]2[C@@H]3CCC4=CC(=O)CC[C@]4(C)[C@H]3CC[C@]12C`: -4.18% (inactive); for `Nc1nc(N)c2nc(CNc3ccc(C(=O)NC(CCC(=O)O)C(=O)O)cc3)cnc2n1` (configuration not stated): -2.83% (inactive). Regarding `OCc1ccc(-c2nn(Cc3ccccc3)c3ccccc23)o1`, the “activity change, negative = inhibition” value was -2.08% (inactive). The same measure for `CC1=C(C(=O)O)N2C(=O)[C@@H](NC(=O)C(N)c3ccccc3)[C@H]2SC1` (some centres not stated): 2.32% (inactive); for `CC(C)(C)NC(=O)[C@H]1CC[C@H]2[C@@H]3CC[C@H]4NC(=O)C=C[C@]4(C)[C@H]3CC[C@]12C`: 1.5% (inactive). The same measure for `O=C(O)C1CCCN(CCC=C(c2ccccc2)c2ccccc2)C1` (configuration not stated): -5.27% (inactive). With `CCN1CCCC1CNC(=O)c1cc(S(N)(=O)=O)ccc1OC` (configuration not stated) the figure was -14.8% (inactive); with `Cc1ccc(S(=O)(=O)N[C@@H](Cc2ccccc2)C(=O)CCl)cc1`, -3.43% (inactive); with `NC(=O)c1cccc(N)c1`, -2.57% (inactive).
